A selection: hits, their analogues and other compounds. The true share with any hit is near 7.3%.
KinaseGlo FLuc – counter-screen: inhibitors of Kinase-Glo firefly luciferase; Q27757; Kinase-Glo luciferase, ATP luminescence, 8 min; Potency, µM (titrated, usually from 38.3 µM), hits mostly inhibitors; 200,000 compounds, 0.28% hits; AID 1379; also: nearly all actives have a fitted effect of over 60% in size
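Luminescence was the read-out, taken after 8-minute incubation at ambient temperature. Luciferase turned over luciferin with 10 uM ATP in imidazole pH 7.2 buffer containing KCl, MgCl2, Tween 20 and BSA.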
FLuc modulator – firefly luciferase modulation, counter-screen for miR-21 project; P08659; purified FLuc, Km substrates, luminescence inhibition; Potency, µM (highest dose often 57.5 µM), usual class: inhibitors; 360,000 compounds, 6.9% hits; AID 588342; also: nearly all actives have a fitted effect of over 55% in size
Target sequence (P08659 whole entry, looked up): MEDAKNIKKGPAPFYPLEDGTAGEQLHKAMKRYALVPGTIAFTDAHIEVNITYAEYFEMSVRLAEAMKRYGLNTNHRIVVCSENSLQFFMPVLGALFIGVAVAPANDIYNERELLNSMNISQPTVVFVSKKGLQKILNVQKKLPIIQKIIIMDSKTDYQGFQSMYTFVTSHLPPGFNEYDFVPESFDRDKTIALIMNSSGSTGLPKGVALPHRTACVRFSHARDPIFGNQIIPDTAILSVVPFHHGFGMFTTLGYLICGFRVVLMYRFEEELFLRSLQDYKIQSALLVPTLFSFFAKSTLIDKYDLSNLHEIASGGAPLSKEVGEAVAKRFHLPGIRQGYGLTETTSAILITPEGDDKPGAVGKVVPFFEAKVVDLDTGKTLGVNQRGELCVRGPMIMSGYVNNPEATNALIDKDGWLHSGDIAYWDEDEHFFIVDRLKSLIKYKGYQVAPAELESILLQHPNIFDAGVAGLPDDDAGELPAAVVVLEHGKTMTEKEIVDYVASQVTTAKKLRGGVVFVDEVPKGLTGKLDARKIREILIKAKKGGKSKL
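Biochemical qHTS of compounds, final roughly 60 µM downward over six points, against 10 nM purified firefly luciferase using Km concentrations of substrates (10 uM D-luciferin, 10 uM ATP) in Tris acetate pH 7.5 buffer; luminescence output.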
NPC1 promoter act – activates the NPC1 promoter | Huh7 NPC1 promoter luciferase reporter, 24 h | Potency, µM (highest dose often 9.22 µM), usual class: activators | 320,000 compounds, 2.4% hits; also: nearly all actives have a fitted effect of over 60% in size
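Stably transfected Huh7 (NPC1 promoter→luciferase), 1500 cells/well in Opti-MEM + 10% FBS, 2 h settle, then compound 24 h at 37 °C. Luminescence after 10 min with Amplite reagent.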
SMN2 splice up – increases expression of the SMN2 splice variant. HEK293 SMN2-luciferase splicing reporter, luminescence, 30-36 h. Potency, µM (top dose mostly 46.1 µM), actives largely listed as activators. 210,000 compounds, 2.8% hits. AID 1458; also: nearly all actives have a fitted effect of over 55% in size
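qHTS luciferase splicing reporter: luminescence rises when SMN2 exon 7 is included in transfected HEK293 cells. Compound exposure lasted 30-36 h at 37C, with 4.5 mM final sodium butyrate as control, followed by a ONE-Glo read.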
ELG1 genotoxic – inducers of genotoxicity in HEK293T ELG1-luciferase cells | HEK293T ELG1-luciferase reporter, luminescence, 16 h | Potency, µM (highest dose often 46 µM), hits mostly activators | 330,000 compounds, 1.3% hits | AID 504466; also: nearly all actives have a fitted effect of over 60% in size
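Step 1: seed 2,000 HEK293T ELG1-luciferase cells per well. Step 2: add compound or DMSO, incubate 16 hr at 37 °C. Step 3: ONE-Glo, 30 min at room temperature, read luminescence.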
Rab9 prom act – activates the Rab9 promoter; Huh7 Rab9 promoter-luciferase reporter, luminescence, 24 h; Potency, µM (titrated, usually from 9.22 µM), most hits filed as activators; 320,000 compounds, 2.8% hits; AID 485297; also: nearly all actives have a fitted effect of over 60% in size
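Quantitative HTS format; Huh7 Rab9-luciferase reporter cells (1500/well) receive compound 2 h post-plating, incubate 24 h at 37 °C, then get luciferase reagent for 10 min before luminescence reading.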
Each line names hits and unclear results; the compound was inactive in the other large screens. Calls follow the shape of the dose curve; as a rule, active = well fitted curve in the direction sought with a large enough effect; inconclusive = small, poorly fitted or top-dose-only effect, or another doubt; inactive = no such curve, though single readings can be large; an effect the other way counts as inactive or inconclusive.

COc1ccc(S(=O)(=O)N2CCCCC2)cc1NC(=O)CSc1ncnc2ccccc12	FLuc modulator 8.49µM
CC(C)c1ccc(N=Cc2c(O)c3ccccc3oc2=O)cc1	FLuc modulator 0.38µM (no result: KinaseGlo FLuc, SMN2 splice up)
O=C(CSc1nnc(-c2cccnc2)n1Cc1ccco1)Nc1nc(-c2ccc(F)cc2)cs1	FLuc modulator 15.1µM
Cc1cc(C(=O)COC(=O)C23CC4CC(CC(O)(C4)C2)C3)c(C)n1-c1c(C)n(C)n(-c2ccccc2)c1=O	none
COc1ccc(-c2csc(NC(=O)c3ccccc3F)c2C(=O)O)cc1	FLuc modulator 24µM, NPC1 promoter act inconclusive (no result: KinaseGlo FLuc, SMN2 splice up)
Cc1ccc(-c2cc3ncc4c(n3n2)-c2cc(F)ccc2OC4)cc1	none (no result: KinaseGlo FLuc, NPC1 promoter act, ELG1 genotoxic, Rab9 prom act)
O=c1c(Cc2c(F)cccc2Cl)c(O)ccn1Cc1ccc(F)cc1	none
CC1CC(C)CN(C(=O)COC(=O)c2cc3ccccc3cc2O)C1 (stereo unspecified)	none
COc1ccc(Cc2nc(-c3cccs3)no2)cc1OC	FLuc modulator inconclusive
O=C(CSCc1cccc(F)c1)N1CCN(c2ccccc2)CC1	FLuc modulator 13µM, NPC1 promoter act 3.2µM, SMN2 splice up 13µM, ELG1 genotoxic 13µM, Rab9 prom act inconclusive
O=C(Nc1ccc2c(c1)OCO2)c1nn(-c2ccccc2)c(=O)c2ccccc12	none
COc1ccccc1N1CCN(CC(O)COCCOc2ccc(Br)cc2)CC1 (stereo unspecified)	none
Clc1ccccc1/C=C/c1nc(-c2ccccn2)no1	FLuc modulator 0.11µM, NPC1 promoter act 0.22µM, ELG1 genotoxic inconclusive, Rab9 prom act inconclusive (no result: KinaseGlo FLuc, SMN2 splice up)
COc1ccc2c(c1)C1=NN(/C(C)=C/C(C)=O)C(c3cccc(F)c3)C1CC2 (stereo unspecified)	FLuc modulator inconclusive
COCCn1c(C)cc(C(=O)CN2CCCCC2)c1C	none
CCC(=O)N1CCc2cc(S(=O)(=O)CCC(=O)NCc3ccccc3OC)ccc21	none (no result: KinaseGlo FLuc)
Cc1cccc(C)c1OCC(=O)NCc1ccccc1	none (no result: KinaseGlo FLuc, SMN2 splice up)
CCOc1ccc(OCC(=O)c2c(O)c3ccccc3oc2=O)cc1	FLuc modulator inconclusive
COc1ccc(N2CCN(c3ncnc4c3[nH]c3ccccc34)CC2)cc1	none (no result: NPC1 promoter act, ELG1 genotoxic, Rab9 prom act)
O=C(N/N=C/c1sc(=O)n(-c2ccccc2)c1Cl)c1ccccc1	FLuc modulator 6µM, NPC1 promoter act 1.6µM, SMN2 splice up 7.1µM, Rab9 prom act 1.8µM
COc1ccc(Nc2oc(/C=C/c3ccc(F)cc3)nc2C#N)cc1	none (no result: KinaseGlo FLuc, NPC1 promoter act, ELG1 genotoxic, Rab9 prom act)
COc1ccc(COc2ccc3ccc(=O)oc3c2)cc1	FLuc modulator 11µM, NPC1 promoter act 4µM, ELG1 genotoxic inconclusive, Rab9 prom act 2.8µM (no result: KinaseGlo FLuc, SMN2 splice up)
CCOc1ccc(OCCC(=O)N2CCN(S(=O)(=O)c3ccc(F)cc3)CC2)cc1	none (no result: KinaseGlo FLuc, SMN2 splice up)
COc1cccc(C(C[N+](=O)[O-])c2c(C)[nH]n(-c3ccccc3)c2=O)c1 (stereo unspecified)	none (no result: KinaseGlo FLuc, SMN2 splice up)
O=C(Cn1cc(SCc2c(F)cccc2Cl)c2ccccc21)N1CCCC1	FLuc modulator 17µM (no result: KinaseGlo FLuc, NPC1 promoter act, SMN2 splice up, ELG1 genotoxic, Rab9 prom act)
CCOC(=O)c1cnc(SCc2nc(N)nc(Nc3ccccc3)n2)nc1N	FLuc modulator inconclusive
COC(=O)c1sc(NC(=O)CSc2nnnn2C)nc1C	FLuc modulator 17µM, NPC1 promoter act 2.2µM, ELG1 genotoxic 15µM, Rab9 prom act 2µM (no result: KinaseGlo FLuc, SMN2 splice up)
COc1ccc(N=Cc2c(O)c3ccccc3oc2=O)cc1	KinaseGlo FLuc inconclusive, FLuc modulator 0.76µM
COc1ccc(NC(=O)c2cn(-c3ccccc3)nc2-c2cc3ccccc3o2)cc1	FLuc modulator 8.5µM
CC1=NN(C(N)=S)C(=O)C1N=Nc1ccc(C)cc1C (stereo unspecified)	FLuc modulator 4.8µM, NPC1 promoter act inconclusive, SMN2 splice up 14µM, ELG1 genotoxic 11µM, Rab9 prom act inconclusive
CCn1c2ccc(/C(C)=N\O)cc2c2cc(/C(C)=N\O)ccc21	none
N#C/C(=C/c1ccc(N2CCCCC2)o1)C(=O)Nc1ccc2ccccc2c1	FLuc modulator 3.4µM

Source: PubChem
